Inconclusive results are not listed. Calls of active or inactive are those of the source. Unless noted, calls come from the whole dose curve.
What was measured:
[1] = qHTS assay to identify small molecule antagonists of the vitamin D receptor (VDR) signaling pathway - cell viability counter screen (AID 743225; active = well fitted curve in the direction sought with a large enough effect in the repeat runs; an effect the other way counts as inactive or inconclusive; note: % is set by controls: 0 for no effect and ±100 for the full control effect; nearly all actives have a fitted effect of over 50% in size)
How it was run: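 Same-well multiplex: following 16 h treatment of HEK 293T cells carrying a UAS-driven beta-lactamase reporter with compound and agonist (3 nM final), and a 2 h FRET substrate step, CellTiter-Glo was added and luminescence read after 30 min.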

[2] = qHTS assay to identify small molecule agonists of the NFkB signaling pathway - cell viability counter screen (AID 1159515); note: series mostly up to about 61 µM; % is set by controls: 0 for no effect and ±100 for the full control effect; nearly all actives have a fitted effect of over 55% in size
How it was run: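 Using the same wells as the NFkB reporter read, ME-180 NFkB-bla cells given compounds for 5 hr were assessed for viability via CellTiter-Glo, with luminescence taken after a 30 min room-temperature incubation.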

[3] = qHTS assay to identify small molecule agonists of the endoplasmic reticulum stress response signaling pathway (AID 1159516; active = well fitted activation curve with a large enough effect in the signal ratio in the repeat runs, not every such curve was filed as active; the % refers to the signal ratio; note: % is set by controls: 0 for no effect and ±100 for the full control effect)
How it was run: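 An ESRE-bla HeLa cell assay: compounds were pin-transferred from DMSO onto overnight-plated cells and left 5 hr at 37 C. Substrate was then loaded for 2 hr at room temperature before reading fluorescence at 460 nm and 530 nm.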

[4] = qHTS assay to identify small molecule agonists of the endoplasmic reticulum stress response signaling pathway - cell viability counter screen (AID 1159517);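 note: HeLa cells carrying an ER stress response element beta-lactamase reporter; series mostly up to about 61 µM; % is set by controls: 0 for no effect and ±100 for the full control effect; nearly all actives have a fitted effect of over 50% in size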
How it was run: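 Cells, HeLa ESRE-bla; density, 1,500/well; dosing, 5 hr at 37 C, 5% CO2; readout, CellTiter-Glo luminescence after 30 min RT.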

[5] = qHTS assay to identify small molecule antagonists of the retinoid-related orphan receptor gamma (ROR-gamma) signaling pathway - cell viability counter screen (AID 1159520; active = well fitted curve in the direction sought with a large enough effect in the repeat runs; an effect the other way counts as inactive or inconclusive; note: % is set by controls: 0 for no effect and ±100 for the full control effect; nearly all actives have a fitted effect of over 50% in size)
How it was run: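 Cytotoxicity was read from cellular ATP (CellTiter-Glo luminescence) after 16 hr at 37 C with 1 uM doxycycline induction. The inducer was added 2 hr after compound transfer to Tet-on ROR gamma CHO cells.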

[6] = target: Nuclear receptor ROR-gamma (Homo sapiens) (UniProt P51449); assay: qHTS assay to identify small molecule antagonists of the retinoid-related orphan receptor gamma (ROR-gamma) signaling pathway (AID 1159521; active = well fitted curve in the direction sought with a large enough effect in the repeat runs; an effect the other way counts as inactive or inconclusive;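 note: CHO cells with doxycycline inducible ROR-gamma driving an RORE luciferase reporter; top concentration of the series differs between compounds; % is set by controls: 0 for no effect and ±100 for the full control effect; nearly all actives have a fitted effect of over 50% in size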)
How it was run: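 Inducible-expression reporter assay: doxycycline (1 uM final) switched on RORγ in CHO cells bearing a ROR response element-luciferase construct, with test compounds present from 2 h beforehand. Decreased luminescence after 16 h defined antagonist activity.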

[7] = qHTS assay to identify small molecule agonists of the AP-1 signaling pathway - cell viability counter screen (AID 1159525); note: nearly all actives have a fitted effect of over 55% in size
How it was run: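 Luminescent ATP readout (Cell Titer Glo, 30 min RT), normalised to DMSO and tetra n-octyl ammonium bromide controls. Cells were ME-180 AP-1-bla in 0.5% dialyzed FBS Opti-MEM, with a 5 h, 37 °C compound exposure.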

[8] = qHTS assay to identify small molecule agonists of the AP-1 signaling pathway (AID 1159526); note: % is set by controls: 0 for no effect and ±100 for the full control effect
[9] = qHTS assay to identify small molecule agonists of the RXR signaling pathway - cell viability counter screen (AID 1159529; active = well fitted curve in the direction sought with a large enough effect in the repeat runs; an effect the other way counts as inactive or inconclusive)
How it was run: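 Counter screen: CellTiter-Glo luminescence. Cells: RXR-alpha-UAS-bla HEK 293T. Medium: 2% charcoal-stripped FBS. Treatment: 16 h, 37 C. Reagent incubation: 30 min, RT.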

[10] = target: Retinoic acid receptor RXR-alpha (Homo sapiens) (UniProt P19793); assay: qHTS assay to identify small molecule agonists of the RXR signaling pathway (AID 1159527); note: % is set by controls: 0 for no effect and ±100 for the full control effect; nearly all actives have a fitted effect of over 35% in size
Sequence of Retinoic acid receptor RXR-alpha (Homo sapiens) (P19793 whole entry, looked up): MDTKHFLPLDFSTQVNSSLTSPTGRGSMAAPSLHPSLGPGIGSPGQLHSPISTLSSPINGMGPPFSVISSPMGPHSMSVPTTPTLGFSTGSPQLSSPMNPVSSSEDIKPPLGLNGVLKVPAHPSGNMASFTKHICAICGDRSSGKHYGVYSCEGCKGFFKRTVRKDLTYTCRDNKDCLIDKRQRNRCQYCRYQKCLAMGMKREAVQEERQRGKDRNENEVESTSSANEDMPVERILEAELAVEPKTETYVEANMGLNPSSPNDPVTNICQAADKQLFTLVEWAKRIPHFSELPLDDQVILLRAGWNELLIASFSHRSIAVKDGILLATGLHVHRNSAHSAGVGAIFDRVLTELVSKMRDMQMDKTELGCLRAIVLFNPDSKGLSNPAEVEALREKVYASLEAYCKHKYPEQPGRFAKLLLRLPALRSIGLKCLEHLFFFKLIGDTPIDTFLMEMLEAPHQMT
How it was run: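 Compounds in DMSO were added to RXR-alpha-UAS-bla HEK 293T cells kept in 2% charcoal-stripped serum, and incubated 16 hr at 37 C with 5% CO2. Reporter signal came from a 2 hr B/G FRET substrate step.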

CC1(C)CC(N)CC(C)(C)N1
inactive: outcome [1] | outcome [2] | Potency [3] | outcome [4] | outcome [5] | outcome [6] | outcome [7] | Potency [8] | Potency [9]

CC(C)(Sc1cc(C(C)(C)C)c(O)c(C(C)(C)C)c1)Sc1cc(C(C)(C)C)c(O)c(C(C)(C)C)c1
inactive: outcome [1] | outcome [2] | Potency [3] | outcome [4] | outcome [5] | outcome [7] | Potency [8] | Potency [10] | Potency [9]

O=P(O)(O)C(O)(Cc1cccnc1)P(=O)(O)O
inactive: outcome [1] | outcome [2] | Potency [3] | outcome [4] | outcome [5] | outcome [7] | Potency [8] | Potency [9]

BrCCOc1ccccc1
inactive: outcome [1] | outcome [2] | Potency [3] | outcome [4] | outcome [5] | outcome [7] | Potency [8] | Potency [10] | Potency [9]

C=CC(=O)OCC[N+](C)(C)C
inactive: outcome [1] | outcome [2] | Potency [3] | outcome [4] | outcome [5] | outcome [7] | Potency [8] | Potency [10] | Potency [9]

Cc1ccc(NC(N)=O)cc1
inactive: outcome [1] | outcome [2] | Potency [3] | outcome [4] | outcome [5] | outcome [6] | outcome [7] | Potency [8] | Potency [9]

CC(=O)c1ccc(O)c(C(N)=O)c1
inactive: outcome [1] | outcome [2] | Potency [3] | outcome [4] | outcome [5] | outcome [7] | Potency [8] | Potency [10] | Potency [9]

COC(=O)C(c1ccccc1Cl)N1CCc2sccc2C1 (stereo unspecified)
inactive: outcome [1] | outcome [2] | Potency [3] | outcome [4] | outcome [5] | outcome [7] | Potency [8] | Potency [10] | Potency [9]

C[C@@H]1CC[C@@]2(OC1)O[C@H]1C[C@H]3[C@@H]4CC[C@H]5C[C@@H](O)CC[C@]5(C)[C@H]4CC(=O)[C@]3(C)[C@H]1[C@@H]2C
inactive: viability change, negative = cytotoxic [1] -3.49% [at 6.95 µM] | activity, negative = cytotoxic [2] 6.74% [at 6.95 µM] | activation [3] 3.05% [at 6.95 µM] | activity change, negative = cytotoxicity [4] -1.94% [at 6.95 µM] | activity, negative = cytotoxicity [5] 4% [at 8.39 µM] | viability change, negative = cytotoxic [7] 2.16% [at 6.97 µM] | activation [8] -4.54% [at 6.97 µM] | activity change, negative = cytotoxicity [9] -0.0245% [at 6.97 µM]

CC(C)(C)OC=O
inactive: outcome [1] | outcome [2] | Potency [3] | outcome [4] | outcome [5] | outcome [6] | outcome [7] | Potency [8] | Potency [9]

CN(C)CCCN(C)C
inactive: activity, negative = cytotoxic [2] 0.193% [at 6.95 µM] | activation [3] 3.45% [at 6.95 µM] | activity change, negative = cytotoxicity [4] 19.8% [at 6.95 µM] | activity, negative = cytotoxicity [5] 11.1% [at 8.39 µM] | viability change, negative = cytotoxic [7] -0.503% [at 6.97 µM] | activation [8] -5.98% [at 6.97 µM] | activation [10] 4.65% [at 6.98 µM] | activity change, negative = cytotoxicity [9] -1.24% [at 6.97 µM]

CCCCCCCOC(C)=O
inactive: outcome [1] | outcome [2] | Potency [3] | outcome [4] | outcome [5] | outcome [7] | Potency [8] | Potency [10] | Potency [9]

Cc1cc(N)no1
inactive: outcome [1] | outcome [2] | Potency [3] | outcome [4] | outcome [5] | outcome [7] | Potency [8] | Potency [10] | Potency [9]

O=C(O)/C=C(\CC(=O)O)C(=O)O
inactive: outcome [1] | outcome [2] | Potency [3] | outcome [4] | outcome [5] | outcome [7] | Potency [8] | Potency [10] | Potency [9]

NNC(=O)CCCCC(=O)NN
inactive: outcome [1] | outcome [2] | Potency [3] | outcome [4] | outcome [5] | outcome [7] | Potency [8] | Potency [10] | Potency [9]

C=CCN1CCc2nc(N)sc2CC1
inactive: outcome [1] | outcome [2] | Potency [3] | outcome [4] | outcome [5] | outcome [7] | Potency [8] | Potency [10] | Potency [9]

Cc1cc(C)c(N)c(Cl)c1
inactive: outcome [1] | outcome [2] | Potency [3] | outcome [4] | outcome [5] | outcome [7] | Potency [8] | Potency [10] | Potency [9]

CCN(CC)CC
inactive: outcome [1] | outcome [2] | Potency [3] | outcome [4] | outcome [5] | outcome [7] | Potency [8] | Potency [10] | Potency [9]

c1coc(Cn2cccc2)c1
inactive: outcome [1] | outcome [2] | Potency [3] | outcome [4] | outcome [5] | outcome [7] | Potency [8] | Potency [10] | Potency [9]

CCCCCCC(O)CO (stereo unspecified)
inactive: outcome [1] | outcome [2] | Potency [3] | outcome [4] | outcome [5] | outcome [6] | outcome [7] | Potency [8] | Potency [9]

COc1cc(C(=O)NC2CCCNC2)cc(OC)c1OC (stereo unspecified)
inactive: outcome [1] | outcome [2] | Potency [3] | outcome [4] | outcome [5] | outcome [7] | Potency [8] | Potency [10] | Potency [9]

O=C(O)Cc1ccccc1Oc1ccc(Cl)cc1Cl
inactive: outcome [2] | Potency [3] | outcome [4] | outcome [5] | outcome [7] | Potency [8] | Potency [10] | Potency [9]

COc1cc(OC)cc(OC)c1
inactive: outcome [1] | outcome [2] | Potency [3] | outcome [4] | outcome [5] | outcome [7] | Potency [8] | Potency [10] | Potency [9]

C[n+]1ccccc1/C=N/O
inactive: outcome [1] | outcome [2] | Potency [3] | outcome [4] | outcome [5] | outcome [7] | Potency [8] | Potency [10] | Potency [9]

O=C(O)COc1ccc2ccccc2c1
inactive: outcome [1] | outcome [2] | Potency [3] | outcome [4] | outcome [5] | outcome [7] | Potency [8] | Potency [9]

CCCCCCCCS(=O)(=O)O
inactive: outcome [1] | outcome [2] | Potency [3] | outcome [4] | outcome [5] | outcome [7] | Potency [8] | Potency [9]

COCCCOc1cc(C[C@@H](C[C@H](N)[C@@H](O)C[C@H](C(=O)NCC(C)(C)C(N)=O)C(C)C)C(C)C)ccc1OC
inactive: outcome [2] | Potency [3] | outcome [4] | outcome [5] | outcome [7] | Potency [8] | Potency [10] | Potency [9]
